Screens (PubChem BioAssay)
PvdQ acylase: P. aeruginosa PvdQ acylase inhibition; purified PvdQ acylase, fluorescence plate reader; inhibition, % at 10 µM; hit rate 0.063% among 340,000; in the data active = inhibition above about 30%, passing the limit was not always enough; inconclusive = no clear call, values can overlap the other calls;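 note: 0% = vehicle neutral wells and 100% = reference inhibitor wells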
Vif inh: HIV Vif inhibition. HEK293T cells, Vif self-association by quenched fluorescence, imaging, 24 h. inhibition, % at 7.49 µM. hit rate 0.35% among 340,000; in the data active = inhibition above about 50%, passing the limit was not always enough; inconclusive = no clear call, values can overlap the other calls; inactive = below about 31%
Wnt act: Wnt/beta-catenin pathway activation. Wnt/beta-catenin reporter cell assay, activator, plate reader. activation, % at 9.35 µM. hit rate 1.2% among 300,000; in the data active = activation above about 30%, passing the limit was not always enough; inconclusive = no clear call, values can overlap the other calls;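 note: 0% = neutral control wells and 100% = positive control wells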
MITF TRPM1 HTS: increases MITF-driven TRPM1 promoter luciferase signal; SK-MEL-5 TRPM1-promoter luciferase, 24 h; % of positive control, neutral wells = 0; activation, % at 12.5 µM; hit rate 0.75% among 300,000;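 active = mean activation of at least 80% with every replicate also reaching 80%; inconclusive = mean reaches 80% but some replicate falls short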;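 note: 0% = neutral control wells and 100% = parthenolide positive control wells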
esBAF inh: SWI/SNF esBAF complex inhibition | mouse ES cells, Bmi1-luciferase knock-in reporter, 24 h; 100% = twice the neutral-well signal | reporter increase, % at 12.5 µM | hit rate 2% among 350,000 | AID 602393; in the data active = activation above about 40%; inconclusive = no clear call, values can overlap the other calls;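 note: 0% = median of the plate's neutral control wells and 100% = double that signal; a rise in the Bmi1 reporter signal indicates esBAF inhibition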
Glyco luc inh: N-linked glycosylation inhibition; D54 ERlucT glycosylation luciferase reporter, 24 h; percent of 100 nM tunicamycin response; reporter increase, % at 12.5 µM; hit rate 0.23% among 360,000; AID 588692;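 active = mean luciferase reporter signal, scaled so untreated is 0 and the glycosylation-blocking control 100, at or above a set limit in every replicate; inconclusive = mean reaches the limit but not every replicate does; inactive = mean below the limit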;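 note: luciferase carries N-glycosylation sites so blocking glycosylation raises the light; 0% = median of neutral control wells and 100% = median of 100 nM tunicamycin wells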
* = called active by the depositor; u = inconclusive; x = not tested or not shown. An excerpt weighted towards active compounds, which were near 2.9% of everything screened.

SMILES | PvdQ acylase | Vif inh | Wnt act | MITF TRPM1 HTS | esBAF inh | Glyco luc inh
O=[N+]([O-])c1cccc(-c2nnc(-c3ccccc3F)o2)c1 | -3 | -3 | 49* | x | 40 | -2
CCN1C(=O)/C(=C2\C=Cc3cc(C)ccc3N2CC)OC1=S | -1 | 6 | x | 3 | 3 | -1
O=C(NC(=O)c1ccccc1)Nc1ccc(Cl)cn1 | -7 | 19 | 35* | 53 | -6 | -8
CCOc1ccc(NC(=O)Cc2ccccc2)cc1 | 1 | -14 | 35* | 83* | 66* | -3
COc1cccc(CSc2nc3ccccc3[nH]2)c1 | -11 | 10 | 59* | 74 | 54* | -1
COc1ccc2nc(-c3cccc(N)c3)[nH]c2c1 | -6 | 3 | 3 | 58 | -30 | -7
C[C@@H]1CN([C@H](C)CO)C(=O)c2cc(NS(C)(=O)=O)ccc2O[C@@H](C)CCCCO[C@H]1CN(C)C(=O)Nc1ccc2c(c1)OCO2 | x | x | x | x | 4 | x
Cc1cc(C(=O)O)ccc1-n1c(C)cc(/C=C2\SC(=O)NC2=O)c1C | -15 | 0 | 9 | x | 2 | 1
O=C(C[C@H]1C=C[C@@H](NC(=O)C2CCOCC2)[C@H](CO)O1)NCc1ccncc1 | x | x | x | x | 4 | x
O=C(Nc1ccc2c(c1)OCO2)c1noc2c1CCCCC2 | -12 | 4 | x | 3 | x | -11
OCCc1ccc(NCCc2cccs2)cc1 | x | -8 | 3 | x | 54* | -1
C[C@H](CO)N1C[C@H](C)[C@H](CN(C)S(=O)(=O)c2cn(C)cn2)Oc2ccc(NS(=O)(=O)c3ccc(F)cc3)cc2CC1=O | x | x | x | x | -3 | x
O=C(Nc1ccccc1)Nc1ccc(Nc2ccccc2)cc1 | x | -9 | 1 | x | x | 1
COCCCn1c(SCC(=O)Nc2ccc(C(C)=O)cc2)nc2ccccc2c1=O | 4 | -7 | x | x | 66* | 5
O=C(NC1CCCC1)N[C@H]1CC[C@H](CC(=O)N2CCOCC2)O[C@H]1CO | x | x | x | x | 1 | x
O=C(Nc1c2ccccc2nc2ccccc12)C(Cl)(Cl)Cl | -2 | -14 | x | -12 | 3 | 93*
O=C(Nc1nc2ccccc2n1CCN1CCCC1)c1ccc(Cl)cc1 | 3 | 4 | 3 | x | 48* | 2
O=C(C[C@H]1CC[C@@H]2[C@H](COC[C@@H](O)CN2C(=O)Nc2ccc(F)cc2)O1)NCCc1ccccc1 | x | x | x | x | 3 | x
CN(C)C(=O)c1cccc(-c2ccc3c(c2)[C@@H]2[C@@H](CCN2C(=O)C2CCOCC2)[C@H](CO)N3)c1 | x | x | x | x | -5 | x
O=c1cc(-c2ccccc2)c2ccc(O)cc2o1 | 7 | -1 | -1 | 5 | x | -4
Cc1noc(C)c1-c1ccc(C(=O)Nc2ccccc2)c2occc12 | x | 6 | -1 | x | 57* | -3
O=C(Nc1nc2ccsc2c(=O)s1)c1ccco1 | x | -1 | 43* | x | x | 14
Cc1ccc(C(=O)C2Oc3ccccc3C3CC(c4ccc(C)cc4)=NN23)cc1 (stereo not given) | -14 | -1 | -1 | -13 | x | -8
Cc1ccc2oc(C(=O)Nc3cc(C)on3)c(C)c2c1 | -9 | -2 | 43* | 21 | 37 | -3
CCOC(=O)c1oc2cccc(O)c2c1C | -4 | -20 | x | x | 48* | -1
SMILES | PvdQ acylase | Vif inh | Wnt act | MITF TRPM1 HTS | esBAF inh | Glyco luc inh
Cc1ccc(-c2[nH]n3c(=O)c4c(nc3c2C)CCCC4)cc1 | 5 | -4 | x | x | 53* | 4
COc1ccc(C=CC(=O)c2ccc(OC)c(OC)c2O)cc1OC | -11 | 3 | -4 | 16 | 7 | 37*
O=C(NNc1cccc(Cl)n1)c1ccc(Cl)cc1Cl | -15 | 5 | x | x | 52* | 4
COc1ccc2[nH]cc(C(=O)CNc3nc(C)cs3)c2c1 | -21 | 5 | 42* | x | 70* | 1
C[C@H]1CN([C@@H](C)CO)C(=O)c2cc(NS(=O)(=O)c3ccc(F)cc3)ccc2O[C@@H]1CN(C)Cc1ccc(Oc2ccccc2)cc1 | x | x | x | x | 2 | x
C/C=C/c1cnc2c(c1)C(=O)N([C@@H](C)CO)C[C@@H](C)[C@H](CN(C)Cc1cccc(C(=O)O)c1)O2 | x | x | x | x | 0 | x
CC(C)C(=O)Nc1sc2c(c1C#N)CCCCC2 | -11 | -2 | 14 | x | 50* | 0
CCCCSc1nnc(-c2ccc(C)cc2)n1C | -14 | 10 | 53* | 34 | 20 | 3
CCCCSC(=O)Nc1ccccc1 | 5 | x | 5 | 9 | 50* | 3
O=C(NNc1nc2cc3c(cc2s1)OCO3)c1cccc(F)c1 | -15 | 18 | 6 | 56 | 47* | 2
C[C@H](CO)N1C[C@H](C)[C@H](CN(C)S(=O)(=O)c2ccccc2)Oc2c(NC(=O)c3ccncc3)cccc2C1=O | x | x | x | x | 1 | x
CCOCCCN(C(=O)CNC(=O)c1ccco1)C(C(=O)NC1CCCC1)c1cccc(OC)c1 (stereo not given) | -15 | 24 | 0 | 1 | 5 | -1
CCCC(=O)Nc1ccc2c(c1)C(=O)N(C)C[C@H](OC)[C@@H](C)CN(Cc1ccc(-c3ccccn3)cc1)[C@H](C)CO2 | x | x | x | x | -8 | x
O=C(NCC[C@H]1CC[C@H](NC(=O)c2cnccn2)[C@H](CO)O1)Nc1ccc(Cl)cc1 | x | x | x | x | 27 | x
C[C@@H]1CCCCO[C@@H](CN(C)S(=O)(=O)c2ccccc2)[C@H](C)CN([C@@H](C)CO)C(=O)c2cc(NC(=O)CCCN(C)C)ccc2O1 | x | x | x | x | 0 | x
Cc1ccc(C(=O)Nc2cc3c(cc2Cl)OCCCO3)cc1 | -12 | 2 | x | 72 | 69* | -4
Cc1cc(C)c2nc(NC(=O)c3ccc([N+](=O)[O-])o3)sc2c1 | 0 | -1 | -1 | -14 | 13 | 16
Nc1c(C(=O)O)cnc2c(-c3ccc(Cl)cc3)cnn12 | -6 | -3 | 10 | -3 | 47* | -5
NC(=NCc1ccco1)NC(=O)c1ccc(Cl)cc1 | -7 | 19 | 3 | 92* | 49* | 0
CSc1ccccc1OCc1cc(C(=O)NCCc2nc(C)cc(C)n2)no1 | -15 | 4 | 13 | 52 | 34 | 0
O=C(C[C@H]1CC[C@H]2[C@@H](COC[C@H](O)CN2C(=O)c2ccccc2)O1)N1CCOCC1 | x | x | x | x | 2 | x
CN(C)CC(=O)Nc1ccc2c(c1)[C@H]1C[C@@H](CC(=O)NCc3cccc(F)c3)O[C@@H](CO)[C@H]1O2 | x | x | x | x | 0 | x
O=C(Cc1cccs1)NCc1cccc(Cl)c1 | 0 | -5 | 8 | 61 | 50* | -1
Cc1c(C(=O)NCCc2ccccc2)oc2ccccc12 | -1 | 15 | 0 | 55 | 11 | -12
C[C@H](NC(=O)[C@@H]1[C@@H](CO)[C@@H]2Cn3c(ccc(-c4cccnc4)c3=O)[C@@H]2N1C)c1ccccc1 | x | x | x | x | 2 | x
